# MmCpn inh: Inhibitors of TCP-1 ring complex (TRiC) of Methanococcus maripaludis (MmCpn): qHTS; Chaperonin Mm-Cpn (Methanococcus maripaludis); purified Mm-Cpn ATPase, ADP Transcreener TR-FRET; Potency, µM (doses to about 76.9 µM), most hits filed as inhibitors; hit rate 0.031% among 330,000; AID 504842, 2011; also: nearly all actives have a fitted effect of over 80% in size
#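 ATPase read-out: TR-FRET ADP immunoassay (anti-ADP Eu cryptate vs ADP-d2), ex 320 nm, em 590/665 nm; signal drops as ADP forms. Enzyme 25 nM, ATP 10 uM, 30 min at 37°C after 10 min compound preincubation.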
# CCT modulator: High-Throughput Screening for Modulators of Cytosolic Chaperonin Activity. AID 651819, 2012. activity change, % (no concentration beside the values), hits read low. purified chaperonin ATPase assay, HTRF ADP detection, 30 min. hit rate 0.3% among 360,000; in the data active = activity change below about -30%
#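 TRiC (40 or 20 nM final, by batch activity) in 30 mM Tris pH 7.4, 100 mM KCl, 5 mM MgCl2, 1 mM DTT was treated with compound at 76 uM single dose, then 10 uM ATP, 30 min at 37 °C. ADP was read by HTRF Transcreener.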
# Glioma ERSR ind: qHTS for Inducers of the Endoplasmic Reticulum Stress Response (ERSR) in Human Glioma: qHTS; U87-MG GRP78 promoter luciferase reporter, 16 h; Potency, µM, hits mostly activators; hit rate 0.02% among 420,000; also: series mostly up to about 76 µM; nearly all actives have a fitted effect of over 35% in size
#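 Stably transfected U87-MG glioma cells carrying a GRP78-based luciferase sensor; 16 h compound incubation. Luminescence end-point read 10 min after Bright-Glo addition at room temperature.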
# GLS inhibitor: qHTS for Inhibitors of Glutaminase (GLS); Glutaminase kidney isoform, mitochondrial (Homo sapiens), O94925; GLS enzymatic activity, qHTS titration; Potency, µM (top dose mostly 45.5 µM), hits mostly inhibitors; hit rate 0.21% among 410,000
# Target sequence (O94925 whole entry, looked up, canonical isoform): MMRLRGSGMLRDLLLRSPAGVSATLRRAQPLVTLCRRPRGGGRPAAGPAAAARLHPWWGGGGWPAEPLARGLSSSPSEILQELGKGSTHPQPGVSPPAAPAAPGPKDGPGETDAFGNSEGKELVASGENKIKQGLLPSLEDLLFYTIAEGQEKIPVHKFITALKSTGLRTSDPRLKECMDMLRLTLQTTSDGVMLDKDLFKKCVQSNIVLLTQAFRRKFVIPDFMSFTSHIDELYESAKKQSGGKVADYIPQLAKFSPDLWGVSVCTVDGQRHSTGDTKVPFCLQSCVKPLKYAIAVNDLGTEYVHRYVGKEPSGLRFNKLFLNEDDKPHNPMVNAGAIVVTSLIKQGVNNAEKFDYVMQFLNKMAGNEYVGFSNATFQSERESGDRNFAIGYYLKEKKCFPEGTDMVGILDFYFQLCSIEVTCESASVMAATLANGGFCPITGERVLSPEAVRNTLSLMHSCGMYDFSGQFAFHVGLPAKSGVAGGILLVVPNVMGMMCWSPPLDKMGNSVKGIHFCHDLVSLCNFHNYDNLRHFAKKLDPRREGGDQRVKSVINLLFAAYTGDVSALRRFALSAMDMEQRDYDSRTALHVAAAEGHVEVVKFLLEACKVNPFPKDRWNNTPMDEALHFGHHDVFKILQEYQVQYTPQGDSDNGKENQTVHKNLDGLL
#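 Read-out is an Amplex red fluorescence increase coupled through glutamate oxidase and HRP, measured before and after 30 min room-temperature incubation. hKGA is in 45 mM KH2PO4 (pH 8.2) with 0.02% Tween-20; glutamine added as 1mM solution.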
# Akt phos inh: HTS Assay for Inhibitors of Akt Phophorylation: Primary Screen. Neuro2A IGF-stimulated pAkt S473 HTRF, 20 min; hits give low values. activity change, % for hits at 50 µM. hit rate 0.32% among 360,000; in the data active = activity change below about -80%; inconclusive = mostly about -51% to -80%
#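 Single-point screen (50 µM final compound) in Neuro2A cells stimulated 20 min with 6 nM IGF at 37 deg C. After lysis, Ser473-phosphorylated Akt read by HTRF (ex 330 nm, em 615/665 nm) as the 665/615 ratio.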
# mIDH1 inhibitor: qHTS for Inhibitors of mutant isocitrate dehydrogenase 1 (IDH1): qHTS; Isocitrate dehydrogenase [NADP] cytoplasmic (Homo sapiens), O75874; IDH1-R132H enzyme, NADPH consumption, diaphorase/resazurin fluorescence; Potency, µM (highest dose often 76.6 µM), actives largely listed as inhibitors; hit rate 0.093% among 390,000; AID 602179, 2012; also: nearly all actives have a fitted effect of over 65% in size
#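 IDH1-R132H (0.5 ug/mL dispensed) in pH 7.5 Tris buffer was preincubated 30 min with compound, then given a substrate mix of 0.016 mM NADPH and 2 mM alpha-KG for 80 min at room temperature; remaining NADPH was read by diaphorase/resazurin fluorescence.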
# Hits are given with their value; 0 = inactive; ? = inconclusive; - = no result shown; ! = not active in a repeat. Compounds with a hit are over-represented: about 0.85% of the library has one in this group of screens. Unless noted, calls follow the shape of the dose curve; as a rule, active = well fitted curve in the direction sought with a large enough effect; inconclusive = small, poorly fitted or top-dose-only effect, or another doubt; inactive = no such curve, though single readings can be large; an effect the other way counts as inactive or inconclusive.
SMILES,MmCpn inh,CCT modulator,Glioma ERSR ind,GLS inhibitor,Akt phos inh,mIDH1 inhibitor
O=C(O)c1c(Cl)c(Cl)c(Cl)c(Cl)c1-c1c2cc(I)c(=O)c(I)c-2oc2c(I)c(O)c(I)cc12,-,-,0,14.1µM,-,-
O=S(=O)(c1ccccc1)N1CCN(c2cc(-c3ccccc3)nc3ncnn23)CC1,0,0,0,0,-88%,0
CCOC(=O)c1c(C)nc2sc3c(=O)n(-c4ccc(C(C)=O)cc4)cnc3c2c1-c1ccc(OC)cc1,0,0,0,0,-108.0%,0
COC(=O)[C@@H]1CCCN1Cc1ccc2c(c1)CN(Cc1cccn1-c1ccccn1)CCO2,-,-,0,-,-,-
Cc1ncc2c(c1CNC(=O)c1cncs1)CCN(C(=O)c1ccc(-c3ccccc3)cc1)C2,-,-,0,-,-,-
CC(=O)c1c(NC(=O)C(C)C)nc(C)nc1-c1ccccc1,0,0,0,0,0,0
CCCCCCC(=O)Nc1nnc(CC)s1,0,0,0,0,-122.9%,0
COc1ccc(NC(=O)CNC(=O)c2nn(-c3ccc(OC)cc3OC)c(=O)c3ccccc23)c(OC)c1,0,-55.6,0,0,0,0
COC(=O)[C@@H]1CCCN1Cc1ccc2c(c1)CN(Cc1ccccc1F)CCO2,-,-,0,-,-,-
O=C(NCCc1ccccn1)C1CC12CCN(C(=O)c1c(F)cccc1Cl)CC2 (configuration not stated),-,-,0,-,-,-
COC(=O)c1ccc(CN2CCOc3ccc(C(O)c4cccnc4)cc3C2)cc1 (configuration not stated),-,-,0,-,-,-
CCOC(=O)c1ccc2c(c1)C1C=CCC1C(C(=O)O)N2 (configuration not stated),0,-,-,-,-,-
CN(c1ccccc1)S(=O)(=O)c1cccc(C(=O)NCCc2ccc(O)c(O)c2)c1,0,0,?,3.5µM,0,0
CC(=O)Nc1ccc(N(CC(O)Cn2c3ccccc3c3ccccc32)S(=O)(=O)c2ccc(C)cc2)cc1 (configuration not stated),0,-46.0,0,0,0,0
Oc1cccc(-c2c3nc(c(-c4cccc(O)c4)c4ccc([nH]4)c(-c4cccc(O)c4)c4nc(c(-c5cccc(O)c5)c5ccc2[nH]5)CC4)C=C3)c1,-,-,0,0,-,-
Cc1ccc(C(=O)Nc2sc3c(c2C#N)CCCCC3)cc1C,0,0,0,0,-95.2%,0
OC(c1cccnc1)c1ccc2c(c1)CN(Cc1cn(-c3ccccc3)nc1-c1ccccc1)CCO2 (configuration not stated),-,-,0,-,-,-
Cc1ccc(/C=C2/Sc3ccc(C(=O)N4CCN(c5ccccn5)CC4)cc3NC2=O)cc1,0,0,0,0,0,0
COc1ccccc1-n1cc(C(=O)NCCN2Cc3ccccc3OC(c3ccsc3)C2)cn1 (configuration not stated),-,-,0,-,-,-
CC1(c2nnc(-c3ccncc3)o2)CC(c2ccc([N+](=O)[O-])cc2)=NO1 (configuration not stated),0,-62.3,0,0,0,0
CN(C(=O)C(C)(C)C)[C@H]1C[C@H]2c3[nH]c4ccccc4c3CCN2C(=O)[C@H]1CO,-,0,0,0,0,0
COc1cccc(C2(CC(=O)N3CCC(c4nc5ccccc5o4)CC3)CC(=O)N(C)C2=O)c1 (configuration not stated),-,-,0,-,-,-
Cc1nc(SCc2cccc(Oc3ccccc3)c2)n[nH]1,0,0,0,0,-112%,0
Cc1cc(C)nc(S[C@H]2C[C@@H](C(=O)N3CCN(c4ccccc4F)CC3)N(Cc3ccccc3F)C2)n1,-,-,0,-,-,-
COC(=O)c1c(OCc2cccnc2)cc(=O)n2c1CCN(C(=O)c1cccc(N(C)C)c1)CC2,-,-,0,-,-,-
SMILES,MmCpn inh,CCT modulator,Glioma ERSR ind,GLS inhibitor,Akt phos inh,mIDH1 inhibitor
CCOC(=O)c1c(NC(=O)CN(CC)CC)sc2c1CCN(C(=O)OCC)C2,?,0,0,0,0,0
Cc1ccc(-c2cc(C(=O)Nc3c(C)n(C)n(-c4ccccc4)c3=O)no2)cc1,0,0,0,0,0,0
O=C(CCNC(=O)C1CCN(S(=O)(=O)c2ccccc2)CC1)NCc1cccc(Cl)c1,0,-83,0,0,-,0
O=C(Nc1nc2ccccc2[nH]1)c1ccc(F)c(S(=O)(=O)N2CCOCC2)c1,0,-43.7,0,0,0,0
CN(C)S(=O)(=O)c1cccc(N=C2NN=C(c3ccccc3)CS2)c1,0,0,0,0,0,40µM
COc1ccc(-c2ccnc(-n3ncc(C(=O)NCc4cccnc4)c3C3CC3)n2)cc1F,-,-,0,-,-,-
CCN(CC)CCCNC(=O)c1[nH]c(C)c(C(=O)NC2CCCCC2)c1C,0,0,0,0,-83.2%,0
COc1cccc(C(CCc2cc(OC)c(OC)c(OC)c2)NC(C)=O)c1 (configuration not stated),-,-74,0,0,0,0
Cc1cnc(C)c(-c2ccc(F)c3c2OC(CNC(=O)Cc2c(C)[nH]c4ccccc24)C3)n1 (configuration not stated),-,-,0,-,-,-
O=C(CCNC(=O)C1CCN(S(=O)(=O)c2ccccc2)CC1)NCc1ccc(Cl)cc1Cl,0,0,0,0,-,0
CC(=O)Nc1ccc(NC(=O)Nc2ccc(C)cc2C)cc1,0,0,0,0,0,0
CCOC(=O)N1CCC(n2c(SCC(=O)Nc3nccs3)nc3ccsc3c2=O)CC1,0,0,0,0,-80.7%,0
CC1(CC(=O)N/N=C/c2cc(Br)c(O)cc2O)OCCO1,0,0,0,10µM,0,0
Cc1[nH]nc2c1C(c1ccc(F)cc1)C(C#N)=C(N)O2 (configuration not stated),0,0,0,0,0,0
C=CCN1C(=O)C(O)(CC(=O)c2ccccc2)c2ccccc21 (configuration not stated),0,0,0,0,-109%,0
Cc1cc(C)cc(OCc2nc3ncc(Br)cc3[nH]2)c1,-,0,0,0,0,0
O=C(O)c1cc(-c2ccc(/C=C3\NC(=O)N(c4ccc(Cl)cc4)C3=O)o2)ccc1Cl,0,0,0,20µM,0,0
COc1cccc(-c2cc3c(c(OC)c2)OCCN(Cc2ccccc2O)C3)n1,-,-,0,-,-,-
CCCS(=O)(=O)NCc1c(C)ncc2c1CCN(C(=O)c1cccc(Cl)c1F)C2,-,-,0,-,-,-
CCOC(=O)c1nn2c(C(F)(F)F)cc(-c3ccc(OC)cc3)nc2c1Br,0,-33,0,0,0,0
c1coc(-c2ccccc2CN2CCOc3ccc(CN4CCOCC4)cc3C2)c1,-,-,0,-,-,-
COc1cccc(N2CCN(CC(=O)Nc3nc4c(s3)CC(C)CC4)CC2)c1 (configuration not stated),0,0,0,0,-89.2%,0
